From PubChem BioAssay AID2810 (NMMLSC, 2010)
Hit rate of the full screen: of about 1,200 compounds, about 65 (5%) were called active. This is one part of a sample in which actives are shown more often than they occur.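 Rule for the calls: active = at either tested dose, response and 90th-percentile vesicle-stain brightness of CD8 cells under set limits and under 9% cells vesicle-bound; inactive = the rest.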

Test: modulators of CD8 T cell-vesicle binding, confirmation, cherry-picked primary hits, two concentrations (AID 2810);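 note: lower values mean blocking of vesicle binding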;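 for percent response (vesicle binding): ratio of mean FL2 vesicle stain of CD8+ cells to that row's control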
Settings: 2C CD8+ T cell-vesicle binding, flow cytometry; for double positive events: CD8+/vesicle+ events
[1] = at 15.4 µM, stronger effect = lower value

SMILES | double positive events (at 7.7 µM) | double positive events [1] | percent response (vesicle binding) [1] | percent response (vesicle binding) (response, at 7.7 µM)
COc1ccc(-c2cccc3c2NC(=O)C3=O)cc1OC | 7.8% | 26.1% | 427% (inactive) | 305%
COc1ccc(F)c(CN2CCC(n3nccc3NC(=O)C3CCOC3)CC2)c1 (centres undefined) | 29.1% | 10.9% | 235% (inactive) | 538%
COc1ccc(CN2C(=O)C(C)Nc3ncnc(N4CCN(c5ccccn5)CC4)c32)cc1 (centres undefined) | 8.2% | 4.1% | 33.1% (active) | 235%
COc1ccc(NC(=O)Nc2c(O)ccc3ccccc23)cc1 | 5.2% | 17.7% | 132% (inactive) | 173%
O=C(COc1ccccc1)Nc1cc(S(=O)(=O)N2CCOCC2)ccc1N1CCCC1 | 28.3% | 4.1% | 138% (inactive) | 164%
Cc1ccccc1CS(=O)(=O)CCC(=O)N1CCN(c2ccc(N3CCOCC3)nn2)CC1 | 9% | 3.1% | 18.4% (active) | 160%
Cc1ccc(C)c(OC(=O)c2cncc(Br)c2)c1 | 18.1% | 15.8% | 147% (inactive) | 268%
Cc1cccc(OCC(=O)NC(Cc2ccccc2)C(=O)O)c1 (centres undefined) | 7.7% | 11.5% | 295% (inactive) | 136%
COc1ccc(CNC(=O)COC(=O)CCN2C(=O)C3CC=CCC3C2=O)cc1OC (centres undefined) | 41.8% | 29.1% | 307% (inactive) | 239%
NC(=O)CCS(=O)(=O)CCN1CCN(S(=O)(=O)c2ccc3c(c2)CCC3)CC1 | 17.1% | 7.7% | 43.5% (active) | 183%
Cc1c(C(=O)N(C)Cc2ccccc2)oc2ccc(S(=O)(=O)N3CCCC3)cc12 | 25.6% | 12.7% | 191% (inactive) | 229%
CC1c2ccsc2CCN1C(=O)NC(=O)c1ccc(Cl)cc1 (centres undefined) | 20.6% | 18.4% | 185% (inactive) | 486%
Cc1ccc(C(=O)NC2CCCc3c2cnn3-c2ccc(F)cc2F)cn1 (centres undefined) | 33.7% | 15% | 329% (inactive) | 658%
COc1ccc([N+](=O)[O-])cc1N(CC(=O)O)S(C)(=O)=O | 9.6% | 19.3% | 127% (inactive) | 281%
O=C(NCC1CCCO1)C(=O)NCC(c1ccco1)N1CCN(c2ccc(F)cc2)CC1 (centres undefined) | 35.6% | 10.4% | 199% (inactive) | 266%
CC(/C=C/c1ccc(C)o1)=C\C(=O)O | 19.1% | 19.8% | 196% (inactive) | 227%
Cc1ncc([N+](=O)[O-])n1Cc1cccc(F)c1 | 7.3% | 11.5% | 118% (inactive) | 274%
CCCN(Cc1ccc(N(C)C)cc1)CC1CC1 | 16.6% | 22.1% | 413% (inactive) | 436%
O=C1c2cccc3c2[C@H](CCC3)CN1[C@@H]1CN2CCC1CC2 | 19.9% | 28.1% | 727% (inactive) | 238%
COc1ccc(C(=O)N2CCN(c3ccc(NC(=O)Cc4ccccc4)cc3)CC2)cc1 | 25.4% | 23.5% | 291% (inactive) | 635%
c1ccc2c(c1)COC(CN1CCCCC1)OC2 | 12.3% | 10.2% | 418% (inactive) | 439%
C=CCN(c1ccc(Br)cc1C(=O)OC)S(C)(=O)=O | 29.1% | 2.3% | 35.1% (active) | 465%

SMILES | double positive events (at 7.7 µM) | double positive events [1] | percent response (vesicle binding) [1] | percent response (vesicle binding) (response, at 7.7 µM)
CC(C)(C)NC(=O)COc1ccc(CNCc2cccnc2)cc1 | 31% | 21.6% | 446% (inactive) | 334%
O=C(Nc1nc2ccccc2[nH]1)c1ccccc1[N+](=O)[O-] | 21% | 27.8% | 316% (inactive) | 383%
COc1ccc(NC(=O)CC2C(=O)N(Cc3ccccc3)C(=S)N2CCN2CCOCC2)cc1 (centres undefined) | 13% | 0.6% | 20% (active) | 196%
CCN1CCN(c2ccc(S(=O)(=O)N3CCCCC3)cc2NC(=O)c2cccc(C)c2[N+](=O)[O-])CC1 | 31.1% | 37.1% | 238% (inactive) | 406%
O=C(Nc1ccccc1C(=O)NCc1cccnc1)c1ccccc1Cl | 25.8% | 14.2% | 202% (inactive) | 364%
O=C1N=C(N2CCOCC2)S/C1=C\c1cccs1 | 8.6% | 6.3% | 248% (inactive) | 332%
CCc1noc(C)c1C(=O)OC(C)C(=O)Nc1ccc2c(c1)OCO2 (centres undefined) | 32.8% | 2.5% | 22% (active) | 329%
COc1cccc(-c2ccc(NC(=O)C3CCCN(Cc4cc(C)[nH]n4)C3)cc2)c1 (centres undefined) | 11.6% | 32.2% | 350% (inactive) | 192%
Cc1ccc(O)c(CCc2ccccc2)n1 | 15.8% | 2.8% | 113% (inactive) | 128%
O=C(OCCOc1cccc(Cl)c1)c1ccc(F)c(S(=O)(=O)N2CCOCC2)c1 | 24.5% | 0.7% | 42.7% (active) | 333%
CS(=O)(=O)NCc1ccccc1Br | 31% | 2.7% | 34% (active) | 371%
Cc1ccc(/C=N/Nc2ccc(F)cc2F)s1 | 17.7% | 29.3% | 280% (inactive) | 159%
Cc1cccc(Nc2nc(-c3ccccn3)cs2)n1 | 28.1% | 5.2% | 46.7% (active) | 538%
O=C(/C=C/c1ccccc1)OCC(=O)c1ccc[nH]1 | 14.3% | 30.2% | 439% (inactive) | 424%
COc1ccc(CNC(=O)c2cccnc2SC)cc1OC | 9.3% | 2% | 29.8% (active) | 180%
C/C(=N\NC(=O)Cn1cc([N+](=O)[O-])cn1)c1ccco1 | 23.5% | 26.1% | 268% (inactive) | 291%
COc1cc2c(-c3cc(F)cc(F)c3)c(-c3ccsc3)oc(=O)c2cc1OC | 37.8% | 28.1% | 275% (inactive) | 271%
COc1ccc(NC(=O)CN2CCN(S(=O)(=O)c3ccc(Cl)cc3)CC2)cc1 | 31.1% | 12% | 124% (inactive) | 164%
CCOC(=O)CSc1nnnn1-c1cc(OC)c(Cl)cc1OC | 20.1% | 5.9% | 53.3% (active) | 312%
COCCNC(=O)c1c[nH]c2ccc(OC)cc2c1=O | 18.7% | 13.1% | 154% (inactive) | 563%
Cc1ccc(C(=O)Nc2cccc(-c3cn4ccccc4n3)c2)cc1 | 7.7% | 10.4% | 300% (inactive) | 439%
Nc1nc(SCCO)[nH]c(=O)c1NC(=O)c1ccc(Br)o1 | 11.9% | 25.8% | 393% (inactive) | 383%

SMILES | double positive events (at 7.7 µM) | double positive events [1] | percent response (vesicle binding) [1] | percent response (vesicle binding) (response, at 7.7 µM)
Cc1ccsc1C(=O)OCC(=O)N1CCN(c2ccccc2)CC1 | 17.9% | 27% | 263% (inactive) | 143%
Cc1ccc2nc(-c3cccnc3)c(NC3CCCC3)n2c1 | 16.9% | 33.3% | 211% (inactive) | 276%
CC(C)NC(=O)NC(=O)COC(=O)c1ccc(F)cc1F | 29.2% | 19.1% | 385% (inactive) | 423%
Cc1cc(C)c(C(=O)N2CCCC(N3CCN(c4ccc(F)cc4)CC3)C2)o1 (centres undefined) | 39.2% | 14.9% | 236% (inactive) | 688%
COc1cc(CNCCc2ccc(S(N)(=O)=O)cc2)ccc1OCC(=O)N1CCCCC1 | 11.5% | 19.2% | 229% (inactive) | 370%
CSCCC(NC(=O)c1ccc(=O)n(C)n1)c1nc2ccccc2[nH]1 (centres undefined) | 14.9% | 0.9% | 42% (active) | 254%
O=C(NCC1CCCCC1)c1cccc(S(=O)(=O)N2CCCC2)c1 | 8.6% | 8.5% | 104% (inactive) | 305%
COc1ccccc1-c1nnc(NC(=O)c2ccc(S(=O)(=O)N3CCOCC3)cc2)o1 | 7% | 8.1% | 284% (inactive) | 264%
Nc1nnc(SCCOc2ccc(Br)cc2)s1 | 34.9% | 15.9% | 217% (inactive) | 294%
COc1ccc(C(=O)NNC(=O)CSc2nnnn2C)cc1 | 13.8% | 1.8% | 19.1% (active) | 160%
Cc1nnc(NC(=O)c2ccc(S(=O)(=O)N(C)c3ccccc3)cc2)s1 | 9.6% | 37.9% | 156% (inactive) | 134%
COc1ccc([N+](=O)[O-])cc1NC(=O)C(C)Sc1nc(-c2ccccc2)cs1 (centres undefined) | 11.7% | 22.6% | 114% (inactive) | 121%
CC(C)(C)C(=O)Nc1ccc2c(c1)OCCOCCOc1cc(NC(=O)C(C)(C)C)ccc1OCCOCCO2 | 22.2% | 25.5% | 251% (inactive) | 910%
COc1ccc(Br)cc1CN(C)C(=O)c1ccc2c(c1)NC(=O)C(C)S2 (centres undefined) | 38.9% | 17.5% | 221% (inactive) | 368%
CC1=C/C(=C(\c2ccc(O)c(C)c2)c2ccccc2S(=O)(=O)O)C=CC1=O | 8.5% | 0.5% | 14.6% (active) | 142%
O=C(NNC(=S)NC(=O)c1ccco1)c1ccc(F)cc1 | 7.1% | 18.1% | 196% (inactive) | 291%
Cc1cc(C)c(/C=N/NC(N)=O)c(C)c1/C=N/NC(N)=O | 38.1% | 18.6% | 240% (inactive) | 428%
Cc1sc(NC(=O)CN2CCOCC2)c(C#N)c1C | 10.4% | 29% | 344% (inactive) | 364%
Cc1ccc(S(=O)(=O)N2CCN(c3ncnc4ccccc34)CC2)cc1 | 6.7% | 15.5% | 103% (inactive) | 116%
O=C(c1ccc(Cn2c(=S)[nH]c3ccccc3c2=O)cc1)N1CCN(c2ccccn2)CC1 | 8.9% | 7% | 222% (inactive) | 465%
CC(=O)c1ccc(OCc2cc(C(=O)N3CCCCC3c3cccnc3)no2)cc1 (centres undefined) | 18.2% | 21.2% | 171% (inactive) | 229%
COc1ccc(NC(=O)Nc2ccc(O)c3ccccc23)cc1 | 5.3% | 10% | 103% (active) | 35.3%
